# Results from PubChem BioAssay.
# Where “and” joins values, the source holds several entries; their conditions need not be identical. Identical values can stand only once. For some of these results: Measured potencies and affinities stand elsewhere. Calls of active or inactive are those of the source.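 How the source made its calls, unless noted: active means compounds whose cell count with miR-34 switched on is under 0.7 times the count with it off; inactive means the rest.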
# Tests used:
# [1] = circadian clock period modulators, cell-based, LOPAC library, luminescence reporter (AID 2774; call rule not given here;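 further: values are relative to mean of DMSO wells on each plate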); settings: circadian reporter cells, at 7 µM, actives lie on both sides
# [2] = hESC survival regulators, cell-based (AID 493140; call rule not given here;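 further: cells exposed to compounds for four days before counting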); settings: human embryonic stem cell survival screen; stronger effect = higher value
# [3] = liver-stage malaria parasite growth inhibition, primary screen, cell-based, HepG2, luciferase luminescence, HepG2 viability (AID 624349; in the data active means parasite load remaining mostly below about 12%, no sharp cut-off; inactive means mostly above about 10%;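 further: 100% = mean of DMSO negative control wells on the same plate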); settings: P. berghei liver stage in HepG2, luciferase luminescence, concentration not given here; parasite load remaining: stronger effect = lower value; viability: measured here: HepG2 viability without parasites
# [4] = system: Hepatitis C virus NS3 helicase; test: HCV NS3 helicase inhibitors, primary screen, biochemical, fluorescence polarization, LOPAC1280 library (AID 687035; in the data active means inhibition above about 37%); settings: Purified HCV NS3 helicase, Cy5-dT15 ssDNA binding fluorescence polarization; stronger effect = higher value; concentration not given here
# [5] = Cy5 fluorescence quenching or enhancement artefacts, artefact control for HCV NS3 helicase inhibitor project, biochemical, LOPAC1280 (AID 687037; call rule not given here); settings: Cy5-DNA-NS3h complex fluorescence interference counterscreen
# [6] = differential killing of epithelial or mesenchymal cells, primary screen, imaging, PC-3E GFP, TEM4-18 mCherry, co-culture (AID 1345086;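 active means compounds killing one labelled cell type while sparing the other, by normalised counts and ratio limits, not self-fluorescent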;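 on all read-outs here: cells exposed to compound for 72 h before imaging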;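 on red/green cell ratio (normalised): normalised mesenchymal count divided by normalised epithelial count so high means epithelial killing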); settings: imaging cell counts, at 1 µM; for red/green cell ratio (normalised): actives lie on both sides, counts scaled to control wells, 1 = unselective
# [7] = sensitizers of A549 cells to miR-34 induction, primary screen, imaging, A549 dox-inducible miR-34, nuclei and caspase counts (AID 1347080); settings: A549 miR-34 inducible, Hoechst nuclei count, 48 h
# [8] = phospholipid biosynthesis inhibitors in animal cells, primary screen, cell-based, LOPAC library, screen 4 (AID 1347384; call rule not given here); settings: phospholipid biosynthesis inhibition screen, at 10 µM
# [9] = survival rescue of mitochondrial mutant cells in low glucose, primary screen, MELAS cybrids, Rieske KO mouse fibroblasts, CellTiter-Glo (AID 1508586;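 active means mean z-score across replicates of 1.96 or higher in either the MELAS or the Rieske mutant cell line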;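 further: z relative to plate mean and SD of compound and empty wells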)
# [10] = target: NAD(+) hydrolase SARM1 (Homo sapiens) (UniProt Q6SZW1); test: SARM1 TIR NADase inhibitors, cell lysate, NAD-Glo luminescence (AID 1508614;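 active means compound whose remaining NAD level is above about 45 nM, limit read from the data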); settings: SAM-TIR HEK293T lysate NADase, at 1 µM, stronger effect = higher value
# Chain of NAD(+) hydrolase SARM1 (Homo sapiens) (Q6SZW1 whole entry, looked up): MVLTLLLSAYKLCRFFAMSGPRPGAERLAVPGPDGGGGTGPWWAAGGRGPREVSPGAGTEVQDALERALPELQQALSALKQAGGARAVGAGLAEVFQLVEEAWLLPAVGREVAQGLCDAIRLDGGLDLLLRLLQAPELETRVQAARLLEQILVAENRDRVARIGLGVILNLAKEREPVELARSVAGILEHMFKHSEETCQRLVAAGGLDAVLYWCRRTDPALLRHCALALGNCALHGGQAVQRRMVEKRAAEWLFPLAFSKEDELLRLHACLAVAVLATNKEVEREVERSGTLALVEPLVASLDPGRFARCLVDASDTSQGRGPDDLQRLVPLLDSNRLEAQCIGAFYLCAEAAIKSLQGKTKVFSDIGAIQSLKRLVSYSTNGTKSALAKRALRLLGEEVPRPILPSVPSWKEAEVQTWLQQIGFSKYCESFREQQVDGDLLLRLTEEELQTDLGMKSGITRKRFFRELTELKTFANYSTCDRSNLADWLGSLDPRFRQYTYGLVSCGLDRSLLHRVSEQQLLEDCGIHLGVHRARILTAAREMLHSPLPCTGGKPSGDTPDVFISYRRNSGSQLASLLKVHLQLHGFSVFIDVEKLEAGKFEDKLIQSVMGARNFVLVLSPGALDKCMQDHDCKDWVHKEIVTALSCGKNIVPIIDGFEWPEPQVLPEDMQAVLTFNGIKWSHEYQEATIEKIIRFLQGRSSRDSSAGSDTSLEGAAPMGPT
# [11] = viability rescue of complex I mutant cybrids, primary screen, cell-based, galactose medium, ATP luminescence (AID 1645843;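 active means z-score of at least 1.8 in each of two replicates, scored against plate mean and spread of sample wells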;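 further: positive z means more ATP and so rescue of galactose-driven cybrid death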); settings: complex I mutant cybrid cells, 72 h, stronger effect = higher value
# [12] = target: Mitogen-activated protein kinase 7 (Homo sapiens) (UniProt Q13164); test: ERK5 transactivation activators in reporter cells, primary screen, cell-based, HTS (AID 1508626;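 active means luciferase signal above three times the same-plate solvent-only control wells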;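 further: luciferase driven by Gal4-ERK5 fusion binding five Gal4 sites before minimal TATA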); settings: HeLa Gal4-ERK5 transactivation, 18 h, at 5 µM, stronger effect = higher value
# Chain of Mitogen-activated protein kinase 7 (Homo sapiens) (Q13164 whole entry, looked up, the tested form may be a part): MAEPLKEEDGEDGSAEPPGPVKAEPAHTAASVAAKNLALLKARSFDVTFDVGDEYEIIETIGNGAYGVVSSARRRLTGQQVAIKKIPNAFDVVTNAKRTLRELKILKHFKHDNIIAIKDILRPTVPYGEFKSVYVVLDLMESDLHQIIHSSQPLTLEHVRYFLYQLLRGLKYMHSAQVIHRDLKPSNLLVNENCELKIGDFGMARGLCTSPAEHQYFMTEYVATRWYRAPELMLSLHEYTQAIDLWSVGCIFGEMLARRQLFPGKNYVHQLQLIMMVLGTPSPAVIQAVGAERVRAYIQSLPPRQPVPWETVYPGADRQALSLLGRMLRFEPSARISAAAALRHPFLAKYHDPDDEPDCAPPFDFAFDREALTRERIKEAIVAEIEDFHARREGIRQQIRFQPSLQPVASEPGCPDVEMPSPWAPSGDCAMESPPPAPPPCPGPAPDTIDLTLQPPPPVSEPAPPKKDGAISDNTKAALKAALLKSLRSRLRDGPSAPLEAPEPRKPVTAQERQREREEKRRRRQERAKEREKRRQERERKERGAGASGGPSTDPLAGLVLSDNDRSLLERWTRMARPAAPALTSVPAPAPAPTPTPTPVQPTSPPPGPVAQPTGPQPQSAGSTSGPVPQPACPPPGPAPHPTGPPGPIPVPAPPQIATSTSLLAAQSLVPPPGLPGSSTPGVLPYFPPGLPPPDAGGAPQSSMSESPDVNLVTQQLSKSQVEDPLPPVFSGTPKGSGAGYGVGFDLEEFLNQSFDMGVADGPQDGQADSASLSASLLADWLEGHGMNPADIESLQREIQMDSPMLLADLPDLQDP
# [13] = polyglutamine-triggered caspase-3 activation inhibitors, cell-based (AID 1583); settings: polyglutamine-induced caspase-3 activation, cell assay; stronger effect = higher value;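 tested at 10 µM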
# [14] = suppressors of polyQ aggregation in yeast, 75Q-TubU reporter (AID 1593); settings: Yeast 75Q polyglutamine aggregation reporter
# [15] = rescue of polyQ-huntingtin neuronal dysfunction in worms, whole organism, C. elegans mechanosensory neurons, N-terminal huntingtin (AID 1599); settings: touch response, stronger effect = higher value
# [16] = inhibitors of mitochondrial cytochrome c release, biochemical, purified mitochondria (AID 1603); settings: stronger effect = lower value;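 further: mouse liver mitochondria challenged with calcium chloride; signal normalized to the plate average as 100%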
# [17] = inhibitors of polyQ protein aggregation (AID 1604); settings: polyglutamine-induced protein aggregation inhibition assay; stronger effect = higher value; tested at 2.5 µM
# [18] = enhancers of glutamate uptake in motor neurons, MN-1 cell line (AID 1612); settings: MN-1 motor neuron cells, stronger effect = higher value;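 further: tested at 1 µM final; 0% = mean of DMSO vehicle wells on each plate; positive means more glutamate uptake than control and negative means less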
# [19] = reducers of polyQ inclusions in PC12 cells, cell-based, NGF-treated PC12, GFPQ80 (AID 1614); settings: PC12 NGF-treated GFP-polyQ80 inclusion reduction;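 further: lower means fewer inclusions and 0 means no inclusions at all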
# [20] = suppressors of polyglutamine aggregation in yeast, 75Q-TubH (AID 1616); settings: S. cerevisiae 75Q-TubH polyglutamine aggregation suppression; stronger effect = higher value
# [21] = measured here: epithelial PC-3E GFP cell survival
# [22] = measured here: mesenchymal TEM4-18 mCherry cell survival
# [23] = stronger effect = lower value, cell number ratio, induced over uninduced
# [24] = measured here: relative caspase fold change +Dox/-Dox
# [25] = measured here: total cells with miR-34 induction, stronger effect = lower value
# [26] = measured here: total cells without miR-34 induction
# [27] = MELAS cybrid survival, CellTiter-Glo 48 h, stronger effect = higher value
# [28] = Rieske KO mouse fibroblast survival, CellTiter-Glo 72 h
compound,measurement,setting,value
N[C@H]1CONC1=O,period change,[1],-0.055 h (inactive)
same,survival,[2],1.5 (inactive)
same,parasite load remaining,[3],74% (inactive)
same,viability,[3],71%
same,inhibition,[4],0% (inactive)
same,fluorescence ratio (interference),[5],1 (inactive)
same,red/green cell ratio (normalised),[6],0.88 (inactive)
same,normalised cell number,[6]; [21],1.18
same,normalised cell number,[6]; [22],1.03
same,fold change,[7]; [23],1.03 (inactive) and 0.935 (inactive) and 0.898 (inactive)
same,fold change,[7]; [24],1.58 and 1.14 and 0.652
same,cell count,[7]; [25],10600 and 9010 and 9280
same,cell count,[7]; [26],10300 and 9640
same,outcome,[8],inactive
same,z-score,[9]; [27],-0.786 (inactive)
same,z-score,[9]; [28],-1.27
same,remaining NAD,[10],10 nM (inactive)
same,z-score,[11],-0.18 (inactive)
CCOC(=O)CC(=O)N1CCSC1COc1ccccc1OC (stereo not given),red/green cell ratio (normalised),[6],1.03 (inactive)
same,normalised cell number,[6]; [21],0.9
same,normalised cell number,[6]; [22],0.93
same,fold change,[7]; [23],0.901 (inactive) and 0.963 (inactive)
same,fold change,[7]; [24],1.01 and 0.429
same,cell count,[7]; [25],7560 and 7640
same,cell count,[7]; [26],8380 and 7930
same,z-score,[9]; [27],-0.272 (inactive)
same,z-score,[9]; [28],-0.0679
same,remaining NAD,[10],10 nM (inactive)
CC(C)CC(N)=O,red/green cell ratio (normalised),[6],0.8 (inactive)
same,normalised cell number,[6]; [21],1.07
same,normalised cell number,[6]; [22],0.86
same,fold change,[7]; [23],0.906 (inactive) and 0.908 (inactive)
same,fold change,[7]; [24],0.955 and 0.851
same,cell count,[7]; [25],8450 and 8440
same,cell count,[7]; [26],9330 and 9300
same,z-score,[9]; [27],-0.0903 (inactive)
same,z-score,[9]; [28],-0.199
same,remaining NAD,[10],10 nM (inactive)
CC[C@H]1OC(=O)[C@H](C)[C@@H](O[C@H]2C[C@@](C)(OC)[C@@H](O)[C@H](C)O2)[C@H](C)[C@@H](O[C@@H]2O[C@H](C)C[C@H](N(C)C)[C@H]2O)[C@](C)(O)C[C@@H](C)[C@@H]2N[C@@H](COCCOC)O[C@H]([C@H]2C)[C@]1(C)O,parasite load remaining,[3],193% (inactive) and 158% (inactive) and 59.8% (inactive)
same,viability,[3],113% and 86.5% and 194%
same,red/green cell ratio (normalised),[6],0.74 (inactive)
same,normalised cell number,[6]; [21],1.25
same,normalised cell number,[6]; [22],0.93
same,fold change,[7]; [23],0.867 (inactive) and 0.854 (inactive)
same,fold change,[7]; [24],0.963 and 2.6
same,cell count,[7]; [25],8760 and 11500
same,cell count,[7]; [26],10100 and 13500
same,z-score,[9]; [27],-1.14 (inactive)
same,z-score,[9]; [28],-0.393
same,remaining NAD,[10],10 nM (inactive)
same,luciferase signal,[12],44 AU (inactive)
CC1CC(OC(=O)C(O)c2ccccc2)CC(C)(C)C1 (stereo not given),red/green cell ratio (normalised),[6],1 (inactive)
same,normalised cell number,[6]; [21],1.03
same,normalised cell number,[6]; [22],1.03
same,fold change,[7]; [23],0.925 (inactive) and 0.927 (inactive)
same,fold change,[7]; [24],0.697 and 0.603
same,cell count,[7]; [25],7310 and 7360
same,cell count,[7]; [26],7900 and 7940
same,z-score,[9]; [27],-0.227 (inactive)
same,z-score,[9]; [28],-0.184
same,remaining NAD,[10],10 nM (inactive)
CC(=O)OCC(=O)[C@@]1(O)CCC2C3CCC4=CC(=O)C=C[C@]4(C)[C@@]3(Cl)[C@@H](Cl)C[C@@]21C (stereo not given in full),red/green cell ratio (normalised),[6],1 (inactive)
same,normalised cell number,[6]; [21],1.2
same,normalised cell number,[6]; [22],1.2
same,fold change,[7]; [23],0.864 (inactive)
same,fold change,[7]; [24],1.22
same,cell count,[7]; [25],6210
same,cell count,[7]; [26],7190
C[C@@H]1CC2C3CCC4=CC(=O)C=C[C@]4(C)[C@@]3(F)[C@@H](O)C[C@]2(C)[C@@]1(O)C(=O)CO (stereo not given in full),inhibition,[13],-20.4%
same,score,[14],1.07
same,rescue above control,[15],-7.18
same,cytochrome c release ratio,[16],0.84
same,inhibition of aggregation,[17],31.7%
same,glutamate uptake change,[18],53.3%
same,inclusion score,[19],2
same,aggregation suppression score,[20],1.35
same,parasite load remaining,[3],152% (inactive) and 64.1% (inactive)
same,viability,[3],77.2% and 87.1%
same,red/green cell ratio (normalised),[6],1.24 (inactive)
same,normalised cell number,[6]; [21],1.34
same,normalised cell number,[6]; [22],1.66
same,fold change,[7]; [23],0.825 (inactive)
same,fold change,[7]; [24],2.2
same,cell count,[7]; [25],7310
same,cell count,[7]; [26],8850
